Assay outcomes from PubChem BioAssay.
ALR inh: inhibitors of human sulfhydryl oxidase ALR; P55789; purified ALR, DTT oxidation, H2O2 HRP-luminol luminescence; inhibition, % (test concentration not listed); 290,000 tested, 3.8% active;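 active = mean replicate inhibition above about 79%, with every replicate also reaching it, limit read from the data; inconclusive = only one of the two criteria met; inactive = mean below limit and not every replicate reaching it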
Target sequence (P55789 whole entry, looked up): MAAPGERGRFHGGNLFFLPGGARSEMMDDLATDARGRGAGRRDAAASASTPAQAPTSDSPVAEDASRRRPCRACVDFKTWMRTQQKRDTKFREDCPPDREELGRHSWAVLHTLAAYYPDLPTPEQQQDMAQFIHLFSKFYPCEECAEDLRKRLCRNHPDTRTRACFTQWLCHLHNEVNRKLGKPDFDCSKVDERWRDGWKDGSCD
NSD2 inh: blocks human histone methyltransferase NSD2; O96028; NSD2 peptide methylation, AlphaScreen, 120 min; inhibition, % at 12.5 µM; 310,000 tested, 0.54% active; in the data active = inhibition above about 50%
CFTR F508del cor: CFTR F508del correction in bronchial cells | CFBE cells, YFP halide quenching; stimulated with forskolin plus potentiator P3; % fluorescence drop versus neutral controls | activity (quench increase), % at 7.58 µM | 350,000 tested, 0.36% active | AID 720511;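 active = mean added fluorescence quench of at least 8% versus neutral control, with both replicates also reaching 8%; inconclusive = only one of the mean or replicate conditions met; inactive = mean below 8% and not both replicates reaching 8%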;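 also: cells transiently co-express mutant CFTR-F508del with the halide-sensitive YFP; corrector assay measuring rescue of mutant channel to the surface after 24 h compound exposure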
PglD DTNB: inhibitors of Campylobacter jejuni PglD acetyltransferase | purified PglD enzyme, DTNB colorimetric CoA detection | inhibition, % at 12.5 µM | 360,000 tested, 0.098% active; in the data active = inhibition above about 16%, passing the limit was not always enough; inconclusive = no clear call, values can overlap the other calls
Env fusion inh: blocks HIV Env-driven cell-cell fusion. HeLa-JRFL Env/CEM21 cell fusion, luciferase. inhibition, % at 12.3 µM. 360,000 tested, 1.1% active. AID 651610;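 active = mean replicate inhibition score of at least 50 and every replicate individually at or above 50; inconclusive = only one of the two criteria met; inactive = mean below 50 and not all replicates reaching 50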;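 also: 0% = plate neutral controls and 100% = maraviroc near 300 nM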
CASP6 VEID inh: blocks human caspase-6 cleavage activity. P55212. purified caspase-6, Z-VEID-R110 cleavage fluorescence. inhibition, % at 12.5 µM. 350,000 tested, 0.53% active. AID 686996;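 active = mean inhibition across replicates at least about 35%, with every replicate also reaching that limit, limit read from the data; inconclusive = only one of the two criteria met; inactive = neither criterion met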;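 also: 0% = median of neutral control wells and 100% = no fluorescence left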
Target sequence (P55212 24-179 limits assumed): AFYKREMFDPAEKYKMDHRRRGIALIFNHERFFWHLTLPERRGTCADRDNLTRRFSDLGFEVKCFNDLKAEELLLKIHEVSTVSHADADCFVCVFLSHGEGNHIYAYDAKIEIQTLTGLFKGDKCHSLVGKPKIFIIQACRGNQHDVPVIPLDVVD
Target sequence (P55212 194-293 limits assumed): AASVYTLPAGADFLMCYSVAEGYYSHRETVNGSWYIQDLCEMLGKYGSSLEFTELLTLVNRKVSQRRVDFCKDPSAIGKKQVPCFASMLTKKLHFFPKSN
The depositor's hits bear a star; [ ] = dose if it differs, or a comment. Shown are actives, neighbours in structure and some others; about 4.1% of the full set was active somewhere.

`COc1cccc(C2NC(c3cccc(OC)c3O)C(C)C(=O)C2C)c1O` (stereo not given) gave ALR inh 87.5*, NSD2 inh 3.9, CFTR F508del cor 1.4, PglD DTNB 4.3 and CASP6 VEID inh 0.0.
Screening COc1ccc(-c2nc3ccccn3c2NCc2ccc3c(c2)OCO3)cc1 returned ALR inh inconclusive, NSD2 inh -8.4 and PglD DTNB -0.1.
O=C(CCCCCNc1nc(=S)[nH]c2ccccc12)NCCc1ccc(Cl)cc1 was read as ALR inh 1.1, NSD2 inh 1.6, CFTR F508del cor -2.3, Env fusion inh 14.1 and CASP6 VEID inh -3.0.
Screening O=C1NN(c2ccccc2)C(=O)/C1=C/c1ccc(-c2ccc(C(=O)O)cc2)o1 returned ALR inh 99.0*, NSD2 inh 43.3, CFTR F508del cor 1.0, PglD DTNB -3.8, Env fusion inh -99.8 and CASP6 VEID inh 34.8.
CNC[C@@H]1Oc2cc(C#Cc3cccc(F)c3)ccc2S(=O)(=O)N([C@H](C)CO)C[C@H]1C was read as CFTR F508del cor -1.5, PglD DTNB 1.4, Env fusion inh 3.9[16.7 µM] and CASP6 VEID inh 0.5.
Screening O=C(c1cnccn1)N1CC(=O)N2[C@H](CO)[C@@H](c3ccc(C#CC4CCCC4)cc3)[C@@H]2C1 returned CFTR F508del cor 1.2 and CASP6 VEID inh 0.6.
Screening CNC(=O)c1cc(NC(=O)CCn2nc(-c3ccc(C)cc3)c3ccccc3c2=O)ccc1OC returned ALR inh -7.6, NSD2 inh 0.2, CFTR F508del cor -1.4, PglD DTNB 10.2, Env fusion inh 62.4* and CASP6 VEID inh 0.1.
COc1cccc(C(=O)OC(C)C(=O)NCC2CCCCC2)c1 (stereo not given) was read as ALR inh 0.9, NSD2 inh -1.7, CFTR F508del cor 1.0, PglD DTNB 3.0 and CASP6 VEID inh 36.4*.
C[C@H](O)C#Cc1ccc2c(c1)O[C@@H](CN(C)C)[C@@H](C)CN([C@H](C)CO)S2(=O)=O was read as CFTR F508del cor 0.4, PglD DTNB -0.3, Env fusion inh 10.4[16.7 µM] and CASP6 VEID inh 1.7.
`CCCC(=O)NC(c1ccc(Cl)cc1)c1ccc2cccnc2c1O` (stereo not given) gave ALR inh -0.6, NSD2 inh 1.2, CFTR F508del cor 15.1*, PglD DTNB 1.4, Env fusion inh -10.4 and CASP6 VEID inh -3.2.
For S=C(NCc1ccco1)N/N=C/c1ccc(Cl)cc1 the results were NSD2 inh 2.2, Env fusion inh 1.4 and CASP6 VEID inh 1.1.
`NC(=O)CC(NC(=O)Cc1ccc(Br)cc1)c1ccc(N2CCC(Br)CC2)c([N+](=O)[O-])c1` (stereo not given) gave ALR inh -3.1, CFTR F508del cor -3.6, PglD DTNB 1.7, Env fusion inh 63.0* and CASP6 VEID inh -3.3.
`Nc1nc2ccc(N3CCOCC3)cc2s1` gave ALR inh 98.4* and NSD2 inh -73.5.
`COc1ccc(O)c(-c2cc(-c3ccccc3[N+](=O)[O-])[nH]n2)c1` gave ALR inh 98.8*, NSD2 inh 3.6 and Env fusion inh -1.8.
For COc1ccc(NC(=O)Nc2ccc3c(c2)C(=O)N([C@@H](C)CO)C[C@H](C)[C@@H](CN(C)Cc2ccccc2)O3)cc1 the results were CFTR F508del cor -0.3, PglD DTNB -2.6, Env fusion inh -1.4[16.7 µM] and CASP6 VEID inh -2.0.
Screening COc1ccc(/C=N/N=C2\CC3CCC2(C)C3(C)C)cc1O (stereo not given) returned ALR inh 65.8, NSD2 inh 2.8 and PglD DTNB 6.1.
Screening CCOc1ccccc1NC(=S)N1CCN(c2cccc(OC)c2)CC1 returned ALR inh 98.0*, NSD2 inh 1.9, CFTR F508del cor 2.6, PglD DTNB 3.0, Env fusion inh -14.7 and CASP6 VEID inh 0.3.
For O=C(N[C@@H]1CC[C@H](CCNS(=O)(=O)c2ccc(F)cc2)O[C@@H]1CO)C1CC1 the results were CFTR F508del cor 0.9, PglD DTNB -1.2, Env fusion inh 59.4*[16.7 µM] and CASP6 VEID inh -2.2.
Screening COC(CNC(=O)[C@H](CSCc1ccccc1)N1Cc2ccccc2C1=O)OC returned ALR inh -1.8, NSD2 inh -2.9, CFTR F508del cor -3.3, Env fusion inh -2.1 and CASP6 VEID inh -0.5.
`Cc1ccccc1OCc1nc2ccccc2c(=O)n1/N=C/c1c[nH]c2ccccc12` gave ALR inh 2.3, NSD2 inh -2.2, CFTR F508del cor 4.0, PglD DTNB 2.5 and CASP6 VEID inh -0.8.
`Fc1ccc(/C=N/NC(=S)Nc2ccc(Cl)cc2Cl)cc1` gave ALR inh -1.2, NSD2 inh -1.2, CFTR F508del cor 10.1*, Env fusion inh -14.2 and CASP6 VEID inh -3.6.
Screening CCCCOc1ccc(C(=O)CCN2CCCCC2)cc1 returned ALR inh 97.5*, CFTR F508del cor 1.2, PglD DTNB -4.7, Env fusion inh -13.7 and CASP6 VEID inh -3.5.
`COc1ccc(NC(=O)Nc2cccc3c2O[C@@H](CN(C)S(C)(=O)=O)[C@H](C)CN([C@@H](C)CO)C3=O)cc1` gave CFTR F508del cor 1.0, PglD DTNB 2.7, Env fusion inh -19.9[16.7 µM] and CASP6 VEID inh 1.0.
CN1c2ccccc2Sc2cc(N)ccc21 was read as ALR inh 95.5*, NSD2 inh 5.7, PglD DTNB -9.7, Env fusion inh -29.0 and CASP6 VEID inh 54.5*.
`Cc1sc2nc(CN3CCC(C)CC3)nc(Cl)c2c1C` gave ALR inh 97.3*, NSD2 inh 7.1, CFTR F508del cor 0.9, Env fusion inh -35.1 and CASP6 VEID inh -1.7.
Screening COc1ccc(C(=O)N/C(=C/c2cccs2)c2nc3ccccc3[nH]2)cc1OC returned ALR inh -9.8, NSD2 inh 0.5, CFTR F508del cor -1.0, Env fusion inh -15.4 and CASP6 VEID inh 1.7.
For CN(C)c1ccc(C=c2c3cc(O)ccc3n3c2cc(-c2ccccc2)[n+]3C)cc1 the results were NSD2 inh 42.9, CFTR F508del cor 3.1, Env fusion inh 63.8* and CASP6 VEID inh 95.2*.
For CSc1ccc(C2C(C(=O)c3ccco3)=C(O)C(=O)N2c2nnc(SC)s2)cc1 (stereo not given) the results were ALR inh 98.1*, NSD2 inh -1.9, CFTR F508del cor -2.9, PglD DTNB 0.1, Env fusion inh -26.8 and CASP6 VEID inh 7.8.
`O=[N+]([O-])c1ccc(C2CCCC/C2=N\OCc2cccc(F)c2)c([N+](=O)[O-])c1` (stereo not given) gave ALR inh -0.4, NSD2 inh 13.1, PglD DTNB -1.4 and Env fusion inh 84.8*.
For COC(=O)C[C@@H]1C[C@@H]2c3cc(NS(=O)(=O)c4ccc(OC)cc4)ccc3O[C@@H]2[C@@H](CO)O1 the results were CFTR F508del cor 0.3, PglD DTNB 22.8 and Env fusion inh -3.4[16.7 µM].
Screening COCC1CCCN(Cc2cn(Cc3ccccc3)nc2-c2cc3ccccc3o2)C1 (stereo not given) returned ALR inh -70.8, NSD2 inh 3.2, CFTR F508del cor 5.5, PglD DTNB -3.4, Env fusion inh 57.9* and CASP6 VEID inh -4.5.
Screening COc1cccc(C(=O)Nc2ccc3c(c2)C(=O)N(C)C[C@H](OC)[C@@H](C)CN(CCc2ccccc2)[C@H](C)CO3)c1 returned CFTR F508del cor -6.3, PglD DTNB 0.5 and Env fusion inh 55.4*[16.7 µM].
